# The source made the active and inactive calls. The rule behind the calls is not given here.
# Experiment: PubChem AID 588753
# Details: Ricerca radioligand binding panel, % inhibition, at 10 µM, stronger effect = higher value
smiles,measurement,setting,value
C[C@@H](NC(=O)c1ccc(C#Cc2cccc(F)c2)cn1)C(C)(C)O,inhibition,L-type Ca channel DHP site,22%
same,inhibition,NMDA phencyclidine site,25%
same,inhibition,adenosine A2a binding,12%
same,inhibition,adrenergic alpha1A binding,18%
same,inhibition,,8% (inactive)
same,inhibition,dopamine transporter binding,8%
same,inhibition,hERG binding,-2%
same,inhibition,leukotriene CysLT1 binding,17%
same,inhibition,norepinephrine transporter binding,9%
same,inhibition,purinergic P2XY binding,24%
same,inhibition,serotonin 5-HT2B binding,36%
same,inhibition,serotonin transporter binding,6%
same,inhibition,sigma 1 binding,31%
